In PubChem BioAssay (NCATS):
Results filed as inconclusive are left out. Activity calls are given as the source filed them. Unless noted, calls come from the whole dose curve; as a rule, active = well fitted curve in the direction sought with a large enough effect; inconclusive = small, poorly fitted or top-dose-only effect, or another doubt; inactive = no such curve, though single readings can be large; an effect the other way counts as inactive or inconclusive.

Legend:
[1] = target: Protein phosphatase 1D (Homo sapiens) (UniProt O15297); experiment: RapidFire Mass Spectrometry qHTS Assay for Modulators of WT P53-Induced Phosphatase 1 (WIP1) (AID 1347424); settings: WIP1 dephosphorylation of phosphopeptide, RapidFire MS; series mostly up to 63 µM;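 note: amount of dephosphorylated VEPPL-S-QETFS peptide product formed by WIP1; plate controls were DMSO wells for no effect and GSK830371 inhibitor control at 10 µM for full effect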
Sequence of Protein phosphatase 1D (Homo sapiens) (O15297 whole entry, looked up): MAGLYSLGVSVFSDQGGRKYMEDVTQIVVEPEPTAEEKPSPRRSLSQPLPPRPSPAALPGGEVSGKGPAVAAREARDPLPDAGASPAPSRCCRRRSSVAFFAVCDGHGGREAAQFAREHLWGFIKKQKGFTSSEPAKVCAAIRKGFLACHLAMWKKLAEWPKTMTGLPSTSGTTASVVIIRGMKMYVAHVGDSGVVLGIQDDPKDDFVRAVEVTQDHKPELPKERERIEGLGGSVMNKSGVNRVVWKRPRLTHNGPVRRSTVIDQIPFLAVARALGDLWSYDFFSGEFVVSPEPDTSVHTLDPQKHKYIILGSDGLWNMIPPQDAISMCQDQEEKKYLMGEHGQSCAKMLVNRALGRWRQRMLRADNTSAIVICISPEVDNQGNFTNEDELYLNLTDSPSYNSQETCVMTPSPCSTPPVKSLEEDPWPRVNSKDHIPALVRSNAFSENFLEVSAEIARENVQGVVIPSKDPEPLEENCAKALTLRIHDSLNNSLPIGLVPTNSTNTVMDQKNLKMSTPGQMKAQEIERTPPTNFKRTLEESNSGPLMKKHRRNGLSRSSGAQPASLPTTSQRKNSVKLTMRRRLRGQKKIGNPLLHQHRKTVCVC
Procedure, shortened: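 RapidFire mass spectrometry measured dephosphorylated peptide after 5 min room-temperature reaction of 2 uM VEPPL-pS-QETFS with 10 nM WIP1 (50 mM Tris-HCl pH 7.5, 30 mM MgCl2, 0.1 mM EGTA, BSA), following 1 hr compound preincubation; 1 uM isotope-labelled product standard.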

[2] = target: Protein phosphatase 1D (Homo sapiens) (UniProt O15297); experiment: Rhodamine-PBP qHTS Assay for Modulators of WT P53-Induced Phosphatase 1 (WIP1) (AID 1347425); settings: recombinant WIP1, Rhodamine-PBP phosphate fluorescence, real-time; series mostly up to 57.5 µM; note: % of control where 0% means no effect
Procedure, shortened: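 The read-out is the change in Rhodamine-PBP fluorescence (f1 - f0, ex 525/em 598 nm) as Pi is released, read each minute for 11 min. Final reaction: 5 nM WIP1, 10 uM phosphopeptide VEPPL-pS-QETFS, 10 uM Rh-PBP, 50 mM Tris-HCl pH 7.5, 30 mM MgCl2. Compound was preincubated with enzyme for 1 hour at room temperature.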

[3] = Primary qHTS for inhibitors of SARS-S pseudo-typed particle cell entry (AID 1479145; calls by dose curve; note: nearly all actives have a fitted effect of over 45% in size); settings: SARS-S pseudotyped particle cell entry, luciferase reporter; series mostly up to 57.1 µM
[4] = Primary qHTS for Huh7 cytotoxicity: counterscreen for inhibitors of MERS-S pseudotyped particle cell entry (AID 1479147; calls by dose curve); settings: cell viability read-out; series mostly up to 57.1 µM
[5] = Primary qHTS for inhibitors of MERS-S pseudo-typed particle cell entry (AID 1479149; calls by dose curve; note: nearly all actives have a fitted effect of over 60% in size); settings: MERS-S pseudotyped particle entry, luciferase; series mostly up to 57.1 µM
[6] = Primary qHTS for Vero E6 cytotoxicity: counterscreen for inhibitors of SARS-S pseudo-typed particle cell entry (AID 1479150; calls by dose curve); settings: cell viability; series mostly up to 57.1 µM
[7] = Primary qHTS for inhibitors of La Crosse Virus (LACV) - induced cell death in SH-SY5Y cells (AID 1508616); settings: SH-SY5Y LACV cytopathicity rescue, ATP luminescence, 6 d; series mostly up to 4.29 µM;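 note: top concentration of the series differs between compounds; 0% = infected DMSO wells and 100% = uninfected DMSO wells; higher means more rescue of cells from virus-induced death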
Procedure, shortened: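 Cytopathicity rescue screen: compounds pinned onto SH-SY5Y cells, which are then infected with LACV (MOI 0.01) and held 6 days at 37C. Percent activity is scaled between infected DMSO control and uninfected DMSO control.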

[8] = target: Calcium and integrin-binding protein 1 (Homo sapiens) (UniProt Q99828); experiment: Primary qHTS for Identification of Calcium Integrin Binding Protein 1 (CIB1) Competitor (AID 1508620); settings: CIB1-GST / FITC-alphaIIb peptide fluorescence polarization; series mostly up to 114 µM;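 note: GST tagged CIB1 binding a fluorescein labelled alphaIIb integrin peptide tracer; top concentration of the series differs between compounds; % is set by controls: 0 for no effect and ±100 for the full control effect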
Sequence of Calcium and integrin-binding protein 1 (Homo sapiens) (Q99828 whole entry, looked up): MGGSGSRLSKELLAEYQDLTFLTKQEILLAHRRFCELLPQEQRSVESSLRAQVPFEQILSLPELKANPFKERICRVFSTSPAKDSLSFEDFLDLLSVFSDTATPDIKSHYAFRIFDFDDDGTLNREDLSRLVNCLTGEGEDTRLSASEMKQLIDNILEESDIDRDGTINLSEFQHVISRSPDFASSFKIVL
Procedure, shortened: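 CIB1-GST (1 uM final) and compound incubated 15 min at room temperature before adding FITC-alphaIIb peptide tracer (100 nM final). Competition for binding read by fluorescence polarization (ex 480, em 540) after another 15 min at room temperature.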

[9] = qHTS for inhibitors of adenylyl cyclases using a fission yeast platform: a pilot screen against the NCATS LOPAC library (AID 1347410);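 note: plate controls were DMSO vehicle for no effect and DPI positive control for full effect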; settings: S. pombe CHP2027, fbp1-GFP fluorescence, 18 h; series mostly up to 57.5 µM
Procedure, shortened: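 Read-out: fbp1-GFP fluorescence by laser scanning cytometry (488 nm laser), a gain of signal when AC/cAMP-PKA signalling is inhibited. Strain CHP2027 expressing AC9, GNAS and PDE4D2; compounds at up to 57 µM; 18 h, 30C.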

[10] = target: Calcium and integrin-binding protein 1 (Homo sapiens) (UniProt Q99828); experiment: Validation qHTS for Identification of Calcium Integrin Binding protein 1 (CIB1) Competitor (AID 1508618); settings: CIB1-GST / FITC-alphaIIb peptide fluorescence polarization; series mostly up to 114 µM; note: % is set by controls: 0 for no effect and ±100 for the full control effect
Procedure, shortened: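 CIB1-GST (1 uM final) incubated 15 min at room temperature with compounds (up to 114 uM), then FITC-labelled alphaIIb peptide (100 nM) added. FP read (Ex 480/Em 540) after 15 min, pH 7.4 buffer containing 5 mM CaCl2.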

[11] = Primary qHTS for small molecule stabilizers of the endoplasmic reticulum resident proteome: Secreted ER Calcium Modulated Protein (SERCaMP) assay (AID 1508630); settings: SH-SY5Y GLuc-SERCaMP (Gaussia luciferase released on ER calcium loss) secretion, thapsigargin, luminescence; series mostly up to 38.4 µM; note: % is set by controls: 0 for no effect and ±100 for the full control effect
Procedure, shortened: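 The SH-SY5Y reporter protocol was run at 3 concentrations up to 38.3 uM (primary) or 11 concentrations (follow-up): 16 h compound, 100 nM thapsigargin for 4 h, then extracellular luciferase luminescence.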

[12] = A High-Content qHTS Against Drug Library for the Identification of Small Molecules that Inhibit DYT1 Early Onset Primary Dystonia-Associated Cell Pathology (AID 1645839; calls by dose curve); settings: HEK293 Flp-In EGFP-delE TorsinA, punctate imaging, 48 h; series mostly up to 46.1 µM
Procedure, shortened: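 High-content imaging quantified EGFP-TorsinA mislocalization in HEK293-derived cells inducibly expressing DYT1 mutant torsinA, after 48 h exposure to compound given together with tetracycline induction. Cell count served as a toxicity channel alongside %pathology.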

[13] = Validation qHTS assay for inhibitors of Activation Induced Cytidine Deaminase (AID): UDG Counterscreen signal (AID 1347427); settings: biochemical UDG counterscreen, fluorescence signal; series mostly up to 115 µM; note: 0% is about no effect
Procedure, shortened: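 Fluorescence at 560 nm excitation, 665 nm emission reports UDG signal after 250 mM NaOH (2x) addition and 30 min. Enzymes (AID 1 uM, UDG 2 U/mL, at 4/3x) preincubated 10 min with compound, then 4 h with 4x 250 nM DJC20/DJC23 substrate at room temperature.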

[14] = Counterscreen qHTS for small molecule stabilizers of the endoplasmic reticulum resident proteome: GLuc-NoTag assay (AID 1508627); settings: Gaussia luciferase NoTag secretion counterscreen, luminescence, thapsigargin 100 nM for final 4 h; series mostly up to 76.4 µM;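 note: SH-SY5Y cells given compound then 100 nM thapsigargin to empty ER calcium; 0% = thapsigargin alone and -100% = DMSO vehicle control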
Procedure, shortened: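 Counterscreen line: SH-SY5Y-GLuc-NoTag cells, treated with compound 19 hr before a 4 hr, 100 nM thapsigargin calcium depletion. Secreted Gaussia luciferase in the medium was measured by luminescence after coelenterazine was added (0.07x final), with cells unlysed.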

[15] = Confirmatory qHTS for small molecule stabilizers of the endoplasmic reticulum resident proteome: Secreted ER Calcium Modulated Protein (SERCaMP) assay (AID 1508628); settings: SERCaMP secreted luciferase ER calcium/proteostasis reporter; series mostly up to 76.3 µM; note: % is set by controls: 0 for no effect and ±100 for the full control effect; nearly all actives have a fitted effect of over 40% in size
Procedure, shortened: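 GLuc-SERCaMP-expressing SH-SY5Y cells, pretreated 16 h with compound, are challenged with thapsigargin to empty ER calcium stores; after 4 h, coelenterazine is added directly to the medium and luminescence is imaged.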

[16] = Cell Viability qHTS for small molecule stabilizers of the endoplasmic reticulum resident proteome (AID 1508629); settings: cell viability counter-screen, 100 nM thapsigargin for final 4 h;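 note: human SH-SY5Y neuroblastoma cells carrying the GLuc-SERCaMP reporter; compound exposure about 46 h in total before the viability read; % is set by controls: 0 for no effect and ±100 for the full control effect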
[17] = qHTS to identify inhibitors of the type 1 interferon - major histocompatibility complex class I in skeletal muscle: primary screen against the NCATS Mechanism Interrogation Plate v5.0 (MIPE) Libary (AID 1347411); settings: iHSKM cells + IFN-b, HiBiT-tagged MHC-I luminescence, 24 h; series mostly up to 45.8 µM;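 note: plate controls were vehicle for no effect and reference inhibitor for full effect; nearly all actives have a fitted effect of over 65% in size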
Procedure, shortened: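 HLA-B HiBit myoblasts, dexamethasone-free medium + 4 ng/ml IFN-b, 24 h compound, 11-pt 1:3 from 46 uM final. Readout: Nano-Glo HiBiT lytic luminescence after 10 min lysis, RT.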

CCC(C)C(C)(COC(N)=O)COC(N)=O (stereo unspecified)
inactive: Potency [1] | outcome [2] | Potency [3] | Potency [4] | Potency [5] | Potency [6] | outcome [7] | Potency [8]

O=c1[nH]c2ccccc2n1C1CCNCC1
inactive: Potency [1] | outcome [2] | outcome [7] | Potency [8]

CCCCCN(C)CCC(O)(P(=O)(O)O)P(=O)(O)O
inactive: outcome [9] | activity change, negative = inhibition [3] -12.9% [at 11.4 µM] | activity change, negative = cytotoxicity [4] 3.48% [at 11.4 µM] | activity change, negative = inhibition [5] -24.6% [at 11.4 µM] | activity change, negative = cytotoxicity [6] 1.39% [at 11.4 µM] | outcome [10]

O=C1c2ccccc2C(=O)c2ccccc21
inactive: Potency [1] | outcome [2] | Potency [3] | Potency [4] | Potency [5] | Potency [6] | outcome [7] | Potency [8] | Potency [11] | outcome [12]

COc1ccc2c(c1OC)C(=O)O[C@H]2[C@@H]1c2cc3c(cc2CCN1C)OCO3
inactive: outcome [9] | Potency [1] | outcome [2] | outcome [13] | Potency [3] | Potency [4] | Potency [5] | Potency [6] | outcome [7] | outcome [10] | Potency [8]

CCC1(CC)C(=O)C=CNC1=O
inactive: Potency [1] | outcome [2] | outcome [7] | Potency [8]

COc1c2c(cc3c1OCO3)CCN(C)C2
inactive: Potency [1] | outcome [2] | Potency [3] | Potency [4] | Potency [5] | Potency [6] | outcome [7] | Potency [8] | outcome [14] | Potency [15] | max response [16] 7.99% | outcome [12]

C[C@]12Cc3cn[nH]c3C[C@@H]1CC[C@@H]1[C@@H]2CC[C@@]2(C)[C@H]1CC[C@]2(C)O
inactive: Potency [17] | Potency [1] | outcome [7] | Potency [8] | outcome [12]

COP(=S)(OC)Oc1cc(Cl)c(Cl)cc1Cl
inactive: Potency [1] | outcome [2] | Potency [3] | Potency [4] | Potency [5] | Potency [6] | outcome [7] | Potency [8] | outcome [12]

Nc1ccccc1C(=O)O
inactive: Potency [1] | outcome [2] | outcome [7] | Potency [8]

CC(NC(C)(C)C)C(=O)c1cccc(Cl)c1 (stereo unspecified)
inactive: outcome [9] | Potency [17] | outcome [2] | outcome [13] | Potency [3] | Potency [4] | Potency [5] | Potency [6] | outcome [7] | outcome [10] | Potency [8] | outcome [12]

O=c1[nH]oc2c1CCNC2
inactive: Potency [1] | outcome [13] | outcome [7] | outcome [10] | Potency [8] | outcome [12]

CCCOC(=O)c1cncn1C(C)c1ccccc1 (stereo unspecified)
inactive: Potency [1] | outcome [2] | outcome [7] | Potency [8] | Potency [11]

COc1cccc([C@@]2(O)CCCC[C@@H]2CN(C)C)c1
inactive: Potency [1] | outcome [2] | Potency [8] | outcome [12]

C[C@]12CC[C@H]3[C@@H](CCC4=CC(=O)CC[C@@H]43)[C@@H]1CC[C@@H]2OC(=O)CCc1ccco1
inactive: Potency [1] | Potency [3] | Potency [4] | Potency [5] | Potency [6] | outcome [7] | Potency [8] | Potency [11]

CC(Cc1ccccc1)N(C)Cc1ccco1 (stereo unspecified)
inactive: Potency [1] | outcome [7] | Potency [8]

C=CCC1(C(C)CC)C(=O)NC(=O)NC1=O (stereo unspecified)
inactive: Potency [1] | Potency [3] | Potency [4] | Potency [5] | Potency [6] | outcome [7] | Potency [8] | outcome [12]

COc1cc(CC(C)N)cc(OC)c1OC (stereo unspecified)
inactive: Potency [1] | outcome [2] | outcome [7] | Potency [8] | outcome [12]

CC(C)(N)Cc1ccccc1Cl
inactive: Potency [1] | outcome [2] | outcome [7] | Potency [8]

CCC(C)(C)c1ccc(O)cc1
inactive: Potency [1] | outcome [2] | outcome [7] | Potency [8] | outcome [12]

[N-]=[N+]=CC(=O)OC[C@H](N)C(=O)O
inactive: Potency [1] | outcome [2] | outcome [7] | Potency [8] | Potency [11]

CCN[C@@H](C)Cc1ccccc1
inactive: Potency [1] | outcome [2] | outcome [7] | Potency [8] | outcome [12]

Clc1ccc(C(c2ccc(Cl)cc2)C(Cl)(Cl)Cl)cc1
inactive: Potency [1] | Potency [3] | Potency [4] | Potency [5] | Potency [6] | outcome [7] | Potency [8]

CC(C)c1c(CN(C)C(C)Cc2ccccc2)n(C)n(-c2ccccc2)c1=O (stereo unspecified)
inactive: Potency [1] | outcome [2] | outcome [7] | Potency [8] | Potency [11]

CC[N+]1(CC)CCC(OC(=O)C(O)(c2ccccc2)c2ccccc2)C1 (stereo unspecified)
inactive: Potency [1] | outcome [2] | outcome [7] | Potency [8] | outcome [12]

CCCN(CCC)C(=O)Cc1c(-c2ccc(Cl)cc2)nc2ccc(Cl)cn12
inactive: Potency [1] | outcome [2] | outcome [7] | Potency [8]

C[C@H](N)C(=O)c1ccccc1
inactive: Potency [1] | outcome [2] | outcome [7] | Potency [8] | outcome [14]

c1ccc(N2CCNCC2)cc1
inactive: Potency [1] | outcome [2] | outcome [7] | Potency [8] | outcome [12]

CN1C(=O)NC(=O)C(C)(C2=CCCCC2)C1=O (stereo unspecified)
inactive: Potency [1] | Potency [4] | Potency [5] | Potency [6] | outcome [7] | Potency [8] | Potency [11] | outcome [12]

Nc1nc(N)nc(NC2CC2)n1
inactive: Potency [1] | outcome [2] | outcome [7] | Potency [8]
